Test results reported in PubChem BioAssay (NCI).
Compounds without any hit were thinned out: in the full panel of roughly 83,000, 20% have a hit.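 Single-concentration screen, 48 h exposure, 96-well plates. Endpoint: percent growth. Below 10 = active.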 Calls of active or inactive are those of the source.

Each molecule was assayed on MDA-MB-468 breast (assay: NCI-60 one-dose screen, 48 h (100 = growth as untreated, 0 = no growth, -100 = all killed)). Settings: 10 µM unless noted.
With `O=C(NCc1ccccc1)C(Cl)Cl` the growth was 85.2% (inactive).
`CCOc1nc(-c2ccccc2)cc2c(O)c(C(=O)N/N=C/c3ccc(N(C)C)cc3)[nH]c(=O)c12` was tested, and the growth was 158% (inactive).
`CC(C)=NOC(C)C(=O)O` (stereo not given) was tested, and the growth was 106% (inactive).
`Cc1ccc(C)c(-n2c(-c3ccc(Br)cc3)csc2=NC(=O)c2ccccc2F)c1` was tested, and the growth was 55.4% (inactive).
With `C=C(C)[C@@H]1CC=C2c3sc(-c4ccc(C)cc4)nc3C[C@@H](C)[C@]2(C)C1` the growth was 108% (inactive).
In the case of `Cc1ccc(C(=O)c2sc3nc4c(cc3c2N)CCCC4)c(C)c1`, the growth is reported as 32.3% (inactive).
With `Brc1cnc2ccccc2c1` the growth was 113% (inactive).
For `O=C(CCc1ccc(O)cc1)N/N=C/c1cc(Br)ccc1O`, the growth was 56.8% (inactive).
In the case of `CCN(Cc1ccc(CN(CC)C(=O)C(Br)Br)cc1)C(=O)C(Br)Br`, the growth is reported as 17.6% (inactive).
In the case of `Cc1ccc(N=CNN=C(N)N)cc1`, the growth is reported as 100% (inactive).
In the case of `COc1ccc(-c2cc(-c3ccc(N(C)C)cc3)nc(NC(=O)c3cccnc3)n2)cc1`, the growth is reported as 106% (inactive).
With `[O-][N+](=Nc1cccc(Cl)c1)c1cccc(Cl)c1` the growth was -25% (active).
With `CCCCCCN1C(=O)CN=C1Nc1ccc2cc3ccc(NC4=NCC(=O)N4CCCCCC)cc3nc2c1` the growth was 3.94% (active).
For `O=S(=O)(Oc1ccc(Br)cc1)c1ccc(Cl)cc1`, the growth was 105% (inactive).
In the case of `CCCCCCCCCCCCCCn1cc(C2=C(c3coc4ccc(OC)cc34)C(=O)NC2=O)c2ccccc21`, the growth is reported as 104% (inactive).
In the case of `Cc1ccc(S(=O)(=O)N(c2ccc(Cl)cc2)c2ccc(Br)cc2C(=O)O)cc1`, the growth is reported as 95.9% (inactive).
`O=C(O)COc1ccc(-c2cssc2=S)cc1` was tested, and the growth was 99.5% (inactive).
In the case of `C=C(C)[C@@H]1CC[C@]2(N=C=O)CC[C@]3(C)[C@H](CC[C@@H]4[C@@]5(C)Cc6c([nH]c7ccccc67)C(C)(C)[C@@H]5CC[C@]43C)[C@@H]12`, the growth is reported as 92.5% (inactive).
With `COc1ccc(/C=C2\NC(=S)NC2=O)cc1` the growth was 102% (inactive).
`COC(=O)[C@H](CSC)N(C)C(=O)[C@@H]1CSSC[C@@H](NC(=O)c2nc3ccccc3cc2O)C(=O)NCC(=O)N1C` was tested, and the growth was 61.3% (inactive).
For `O=C(O)CCCC(=O)O`, the growth was 94.9% (inactive).
For `CN1CCN(C(=O)[C@]23CCC(C)(C)C[C@H]2C2=CC[C@@H]4[C@@]5(C)C/C(=C/c6cccnc6)C(=O)C(C)(C)[C@@H]5CC[C@@]4(C)[C@]2(C)CC3)CC1`, the growth was 34.3% (inactive).
With `COc1ccc2cc(-c3cc(OC)c(OC)c(OC)c3)c(=O)oc2c1` the growth was 46.5% (inactive).
In the case of `O=C(C[n+]1ccn(CC(OCc2ccc(Cl)cc2Cl)c2ccc(Cl)cc2Cl)c1)c1ccc(F)cc1` (stereo not given), the growth is reported as -77.2% (active).
For `N#Cc1cnc2ccc(-c3cnc(N)nc3)cc2c1N1CCc2cc(F)c(Cl)cc21`, the growth was -38.1% (active).
With `COc1ccccc1-n1c(-c2sc(NC(C)=O)nc2C)n[nH]c1=S` the growth was 124% (inactive).
`CS(=O)(=O)c1ccc(-c2nc3cc(Cl)ccc3n2CC(=O)N/N=C/c2ccc(Cl)cc2)cc1` was tested, and the growth was 96.6% (inactive).
With `Cc1ccc2cccc(Oc3ccc(Nc4ncnc5onc(-c6ccccc6)c45)cc3)c2n1` the growth was 86.8% (inactive).
In the case of `Cc1cccc(NC(=O)c2sc3nc4c(cc3c2N)CN(Cc2ccccc2)CC4)c1C`, the growth is reported as 24.4% (inactive).
In the case of `Nc1ncnc2[nH]ncc12`, the growth is reported as -20.3% (active).
With `O=c1oc2ccc(Cl)cc2c(=O)n1-c1cc(C(F)(F)F)cc(C(F)(F)F)c1` the growth was -8.67% (active).
`O=C1C2C3C=CC(O3)C2C(=O)N1Nc1ccccc1` (stereo not given) was tested, and the growth was 105% (inactive).
In the case of `NCCSC(c1ccccc1)(c1ccccc1)c1ccccc1`, the growth is reported as 8.69% (active).
`N#CC(C#N)=NO` was tested, and the growth was 93.2% (inactive).
`Oc1ccc(CSc2nnc(-c3ccc(Oc4ccccc4)cc3)o2)c2cccnc12` was tested, and the growth was 30.7% (inactive).
`C=CCOc1c(Br)cc(Br)cc1Br` was tested, and the growth was 96.8% (inactive).
With `O=C(/C=C/C12c3ccccc3C(c3ccccc31)C1C(=O)NC(=O)C12)c1ccccc1` (stereo not given) the growth was 9.65% (active).
With `COc1ccc(C2=C(Br)C(=O)c3nc(C)ccc3C2=O)cc1` the growth was 87.1% (inactive).
With `COc1ccc(-n2c(N)c(-c3nc4ccccc4[nH]3)cc(C#N)c2=O)cc1` the growth was 93.1% (inactive).
In the case of `S=C(Nc1ccc(Cl)cc1)Nc1ccc(Cl)cc1` (tested in a mixture with another compound), the growth is reported as -16.6% (active).
